# Source: PubChem BioAssay (Tox21)
# Where “and” joins values, the source holds several entries; their conditions need not be identical. Identical values can stand only once. Records with an inconclusive call do not appear. Entries that show only a call come without a potency. Calls of active or inactive are those of the source. The call rests on the fitted dose curve; in most records, active means well fitted cell-killing curve with a large enough effect in the repeat runs; inconclusive means weak or mixed curves, or effect the other way; inactive means flat fitted curve, though single readings scatter.
# What was measured:
# [1] = cAMP Responsive Elements (CRE) small molecule antagonists, cell-based qHTS assay: qHTS cell viability counter screen (AID 2060913); conditions: CRE-bla HEK293T viability, CellTiter-Glo luminescence, 5 h; series mostly up to 92.4 µM; further: nearly all actives have a fitted effect of over 40% in size
# Summary of the method: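 Cytotoxicity counter screen multiplexed with the CRE-bla antagonist read: HEK293T cells in DMEM with dialyzed FBS and 25 mM HEPES were treated 3 hrs under 0.25 uM final NKH477, then viability measured by CellTiter-Glo luminescence.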
# [2] = cAMP Responsive Elements (CRE) small molecule agonists, cell-based qHTS assay: qHTS cell viability counter screen (AID 2060914); conditions: CRE-bla HEK293T viability, CellTiter-Glo luminescence, 5 h; series mostly up to 92.4 µM;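 further: viability read after 3 h of compound exposure; nearly all actives have a fitted effect of over 50% in size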
# Summary of the method: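 HEK 293T CRE-bla; DMEM + 10% dialyzed FBS, 25 mM HEPES; 18 h pre-incubation; compound 3 h, 37 °C/5% CO2; CellTiter-Glo added after reporter read; luminescence after 30 min RT.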
# Potency means the concentration at half of the fitted maximal effect.
SMILES,Potency [1],Potency [2]
CC(O)CN(CC(C)O)CC(C)O (stereo not given),inactive,inactive
CC(C)(C)C(=O)C(Oc1ccc(Cl)cc1)n1cncn1 (stereo not given),inactive,inactive
C=CCCC#N,inactive,inactive
S=C=NCc1ccccc1,inactive,inactive
CCOP(=S)(OCC)Oc1ccc([N+](=O)[O-])cc1,inactive,inactive
CCN(N=O)C(N)=O,inactive,inactive
Oc1ccccc1Br,inactive,inactive
CC(C)(N)Cc1ccccc1Cl,inactive,inactive
ClCCCCBr,inactive,inactive
CCOP(=S)(OCC)Oc1nc(Cl)c(Cl)cc1Cl,inactive,inactive
Cl/C=C\C[N+]12CN3CN(CN(C3)C1)C2,inactive,inactive
O=C/C=C/c1ccccc1,inactive,inactive
O=C1c2ccccc2C(=O)N1SC(Cl)(Cl)Cl,inactive,inactive
Nn1cnnc1,inactive,inactive
CCCN(CC)CC1COC2(CCC(C(C)(C)C)CC2)O1 (stereo not given),inactive,inactive
C=CCOC(C)=O,inactive,inactive
C1=CCC=C1,inactive,inactive
N#Cc1ccccn1,inactive,inactive
COc1cc(OC)nc(NC(=O)NS(=O)(=O)c2ncccc2C(=O)N(C)C)n1,inactive,inactive
CNC(=O)Oc1cc(C)c(SC)c(C)c1,inactive,inactive
O=S(=O)(O)OOS(=O)(=O)O,inactive,inactive
CCOC(=O)NC(O)C(Cl)(Cl)Cl (stereo not given),inactive,inactive
CCOC(=O)NC(C)(C)Cc1ccc(Cl)cc1,inactive,inactive
Oc1c(Br)cc(Br)cc1Br,inactive,inactive

SMILES,Potency [1],Potency [2]
COc1ccccc1N,inactive,inactive
COc1nc(C)nc(NC(=O)NS(=O)(=O)c2ccccc2Cl)n1,inactive,inactive
CC/C(=N\OC/C=C/Cl)C1=C(O)CC(C2CCOCC2)CC1=O (stereo not given),inactive,inactive
CN1C(=O)CN=C(c2ccccc2)c2cc([N+](=O)[O-])ccc21,inactive,inactive
CCOP(=O)(CN(CCO)CCO)OCC,inactive,inactive
CC(O)C(=O)[O][Hg][c]1ccccc1 (stereo not given),12.2 µM (active),12.2 µM (active)
C=CC(=O)NCNC(=O)C=C,inactive,inactive
CCOC(=O)Cc1ccccc1,inactive,inactive
CC[N+](CC)(CC)CC,inactive,inactive
Nc1ccc2ccccc2c1,inactive,inactive
N#CC1(N=NC2(C#N)CCCCC2)CCCCC1,inactive,inactive
BrC(Br)Br,inactive,inactive
CCOC(=O)C(C)OC(=O)c1cc(Oc2ccc(C(F)(F)F)cc2Cl)ccc1[N+](=O)[O-] (stereo not given),inactive,inactive
CCCN(CCC)CCc1c[nH]c2ccccc12,inactive,inactive
O=P(Cl)(Cl)Cl,inactive,inactive
O=P(Oc1ccccc1)(Oc1ccccc1)Oc1ccccc1,inactive,inactive
C[N+](C)(C)CC1CO1 (stereo not given),inactive,inactive
O=C1C(I)=CC(=C(c2cc(I)c(O)c(I)c2)c2ccccc2C(=O)O)C=C1I,inactive,inactive
Cc1cc(Cl)ccc1OCCCC(=O)O,inactive,inactive
CN(C)C(=O)Cl,inactive,inactive
CCC(Cl)[N+](=O)[O-] (stereo not given),inactive,inactive
CCCC[N+]1(C)CCCC1 (tested in a mixture with another compound),inactive,inactive
CC(C)(C1CCC(O)CC1)C1CCC(O)CC1 (stereo not given),inactive,inactive
O=c1[nH]c2ccccc2o1,inactive,inactive

SMILES,Potency [1],Potency [2]
O=C(O)CBr,inactive,inactive
CC(=O)[O-].CC(=O)[O-].O.O.O.[Pb+2],inactive,inactive
Cc1ccccc1N,inactive,inactive
C1CCC(NC2CCCCC2)CC1,inactive,inactive
COP(=O)(OC)OC=C(Cl)Cl,inactive,inactive
O=C(Cc1ccccc1)c1ccccc1,inactive,inactive
CC1CN1 (stereo not given),inactive,inactive
CC(Cc1ccccc1)N(C)Cc1ccco1 (stereo not given),inactive,inactive
OCCOc1ccccc1,inactive,inactive
CNC(=O)N(C)c1nnc(C(C)(C)C)s1,inactive,inactive
CC(O)CCl (stereo not given),inactive,inactive
CNC(=O)Oc1cccc(C(C)C)c1,inactive,inactive
O=C(O)Cc1ccccc1,inactive,inactive
CCCCCCCC[N+](C)(CCCCCCCC)CCCCCCCC,8.62 µM (active) and 48.6 µM (active),19.3 µM (active) and 30.6 µM (active)
N#CCc1ccccc1,inactive,inactive
CN(C1CCCCC1)C1CCCCC1,inactive,inactive
Cc1ncc(C[n+]2csc(CCO)c2C)c(N)n1,inactive,inactive
CCOP(=S)(OCC)Oc1ccc(S(C)=O)cc1 (stereo not given),inactive,inactive
CCN(CC)C(=O)Cl,inactive,inactive
ClCC(Cl)CCl,inactive,inactive
Clc1ccc(C(OCCN2CCCCC2)c2ccccc2)cc1 (stereo not given),inactive,inactive
CC(C)CCON=O,inactive,inactive
CC(=O)c1cc(C(C)(C)C)cc2c1CCC2(C)C,inactive,inactive
CC1NCCOC1c1ccccc1 (stereo not given),inactive,inactive

SMILES,Potency [1],Potency [2]
CN1CCC(O)(c2ccc(F)cc2)C(C(=O)c2ccc(F)cc2)C1 (stereo not given),inactive,inactive
O=C(Cl)/C=C/C(=O)Cl,inactive,inactive
N#CCCC#N,inactive,inactive
CC(C)(c1ccccc1)c1cc(-n2nc3ccccc3n2)c(O)c(C(C)(C)c2ccccc2)c1,inactive,inactive
Cc1cc(Cl)ccc1OCC(=O)O,inactive,inactive
O=[N+]([O-])c1cc(Cl)ccc1Cl,inactive,inactive
CCCCN(CCCC)C(=S)[S-].CCCCN(CCCC)C(=S)[S-].[Zn+2],inactive,inactive
O=NN1CCNCC1,inactive,inactive
COc1cc(C=O)cc2c1[C@H](COC(N)=O)[C@]1(OC(C)=O)ON2C[C@H]2[C@@H]1N2C(C)=O,inactive,inactive
Cc1ccc(-c2nc3ccc(C)cn3c2CC(=O)N(C)C)cc1,inactive,inactive
CCCCCCCCCl,inactive,inactive
Cc1c([N+](=O)[O-])cc2c(c1[N+](=O)[O-])C(C)(C)CC2(C)C,inactive,inactive
N#CSCc1ccccc1,inactive,inactive
C=CCc1ccc(OC(=O)Cc2ccccc2)c(OC)c1,inactive,inactive
CCOC(=O)CCN(SN(C)C(=O)Oc1cccc2c1OC(C)(C)C2)C(C)C,inactive,inactive
c1ccc(CN2CCNCC2)cc1,inactive,inactive
CCO/N=C(\CC)C1=C(O)CC(c2c(C)cc(C)cc2C)CC1=O (stereo not given),inactive,inactive
Clc1cc(C(Cl)(Cl)Cl)cnc1Cl,inactive,inactive
COC(C)(C)C,inactive,inactive
CNP(=O)(OC)Oc1ccc(C(C)(C)C)cc1Cl (stereo not given),inactive,inactive
CC(=O)Nc1cc([As](=O)(O)O)ccc1O,inactive,inactive
CCCC[n+]1cccc(C)c1,inactive,inactive
Nc1ccccc1-c1ccccc1,inactive,inactive
CCBr,inactive,inactive

SMILES,Potency [1],Potency [2]
O=[N+]([O-])c1cc([As](=O)(O)O)ccc1O,inactive,inactive
[O]=[Cr][O][Cr]=[O],inactive,inactive
C[C@]12C=CC(=O)C=C1CC[C@@H]1[C@@H]2CC[C@@]2(C)[C@H]1CC[C@]2(C)O,inactive,inactive
CC1(C)COP(Oc2ccccc2)OC1,inactive,inactive
O=[N+]([O-])/N=C1\NCCN1Cc1ccc(Cl)nc1,inactive,inactive
CN(C)c1ccc(C(=O)c2ccc(N(C)C)cc2)cc1,inactive,inactive
CCC[N+](CCC)(CCC)CCC,inactive,inactive
Nc1cc(Cl)ccc1O,inactive,inactive
CCOP(=O)(O)C(N)=O,inactive,inactive
Oc1ccc(Cl)c(Cl)c1,inactive,inactive
Nc1ccc([As](=O)(O)O)cc1,inactive,inactive
N#Cc1ccccc1N,inactive,inactive
C=CCBr,inactive,inactive
CC(C)C1(C)N=C(c2ncccc2C(=O)O)NC1=O (stereo not given),inactive,inactive
CCCSC(=O)Cl,inactive,inactive
CCC1(CC)C(=O)N=C(O)NC1=O,inactive,inactive
CCC[N+]1(C)CCCCC1,inactive,inactive
C=C(C)C(=O)OCCCCOC(=O)C(=C)C,inactive,inactive
C=CCSSCC=C,inactive,inactive
COC(=O)C(c1ccccc1)C1CCCCN1 (stereo not given),inactive,inactive
CC(Oc1ccc(Cl)cc1Cl)C(=O)O (stereo not given),inactive,inactive
CCN(CC)C(=O)C(C)Oc1cccc2ccccc12 (stereo not given),inactive,inactive
C[N+]1(CCF)[C@@H]2CC[C@H]1CC(OC(=O)C(O)(c1ccccc1)c1ccccc1)C2 (stereo not given in full),inactive,inactive
CC(C)C(=O)Cl,inactive,inactive
